The results in this text go back to PubChem BioAssay AID624156 (Broad Institute, 2012).

Structures are written as SMILES. The campaign covered roughly 46,000 compounds. About 900 (2%) were called active. Another 1% or so got no clear call; they are omitted. Many of the other results were omitted from the sample, so actives are more common in it than they were. Unmarked numbers belong to inactive results. Rule as the data show it: active = ROS induction above about 79% (passing the limit was not always enough); inconclusive = no clear call, values can overlap the other calls.

This assay in a line: ROS inducers in U2OS cancer cells, primary screen, cell-based, H2DCF-DA fluorescence (AID 624156).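 Also: 0% = DMSO vehicle median and 100% = reference compound median.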 To be noted: at 10 µM, active compounds read high.
`C[C@H](CO)N1C[C@H](C)[C@H](CN(C)C(=O)Nc2ccc3c(c2)OCO3)Oc2ncc(C#Cc3cccc(F)c3)cc2C1=O`: the ROS induction (% of piperlongumine) is 93.9% (active).
With `COc1ccc(C=NCc2ccc(OC)c(OC)c2)cc1OC`, the ROS induction (% of piperlongumine) was 12.4%.
With `Cc1noc(C)c1NC(=O)Nc1ccc2c(c1)CC(=O)N([C@H](C)CO)C[C@@H](C)[C@@H](CN(C)Cc1ccc(C(F)(F)F)cc1)O2` the figure was 6.6%.
For the compound `C[C@@H]1CN([C@H](C)CO)C(=O)Cc2cc(NC(=O)Cn3cnnn3)ccc2O[C@@H]1CN(C)S(=O)(=O)c1ccc(F)cc1`, the ROS induction (% of piperlongumine) was 3.99%.
The same measure for `CCCNC(=O)Cn1c(=O)c2cccn2c2ccccc21`: -9.02%; for `C[C@H]1CN([C@@H](C)CO)C(=O)CCCn2cc(nn2)CO[C@H]1CN(C)S(=O)(=O)c1ccc2ccccc2c1`: 9.35%.
With `CCNC(=S)N1CCN(CCN=CC2=C(O)CC(c3ccccc3)CC2=O)CC1` (stereo not drawn) the figure was -5.61%; with `N#Cc1c(SCC(=O)Nc2ccccc2)ncc2cc3ccccc3nc12`, 192% (active).
The same measure for `Fc1ccc(NCc2cn(-c3ccccc3)nc2-c2cccs2)c(F)c1`: -6.92%; for `Nc1ncnc2nc(N3CCCCC3)[nH]c12`: -11.8%.
For `Cc1ccc2c(Sc3ccc(Cl)cc3)c(C(=O)NC3CCCC3)[nH]c2c1`, the ROS induction (% of piperlongumine) was -12.5%.
The same measure for `C[C@H]1CN([C@@H](C)CO)C(=O)c2cc(NC(=O)Cc3cn(C)c4ccccc34)ccc2O[C@H]1CN(C)Cc1ccc(Cl)c(Cl)c1`: 4.82%; for `C[C@@H]1CN([C@@H](C)CO)C(=O)c2cccc(NC(=O)C3CC3)c2O[C@@H]1CN(C)Cc1ccccc1`: -2.71%.
On to `Cc1ccc(Nc2cc(C(=O)NCC3CCCO3)c3ccccc3n2)cc1C` (stereo not drawn), for which the ROS induction (% of piperlongumine) is 1.21%.
With `O=[N+]([O-])c1ccc(NCCNc2nc3ccccc3nc2N2CCOCC2)cc1` the figure was 61%.
With `COC(=O)C1=C(N)Oc2cc(C)oc(=O)c2C1c1cccnc1` (stereo not drawn) the figure was 69.7%.
With `CC1CCC(NC(=O)c2ccccc2C(=O)O)CC1` (stereo not drawn) the figure was -7.64%.
In the case of `O=C(Nc1ccccc1Cl)c1ccccc1S(=O)(=O)c1ccccc1[N+](=O)[O-]`, the ROS induction (% of piperlongumine) is 134% (active).
With `CC(=O)Nc1ccc(NC(=O)CN(c2ccccc2Br)S(C)(=O)=O)cc1` the figure was -14%.
The same measure for `COCCOC(=O)N1C(=O)[C@@]2(c3cc(C#CCC(C(=O)OC)C(=O)OC)ccc31)[C@H](c1ccc(OCCO)cc1)N1[C@H](c3ccccc3)[C@H](c3ccccc3)OC(=O)[C@H]1[C@@H]2C(N)=O`: 166% (active); for `COc1ccc(CN(C)C[C@H]2Oc3ccc(NC(=O)Cc4ccccc4)cc3CC(=O)N([C@@H](C)CO)C[C@@H]2C)cc1`: 65.1%.
For the compound `CCc1cccc(NS(=O)(=O)c2cc(Br)cc3c2N(C(=O)C2CC2)CC3)c1`, the ROS induction (% of piperlongumine) is 31.7%.
With `C[C@H]1CN([C@@H](C)CO)C(=O)c2cc(NC(=O)Nc3ccccc3)ccc2O[C@@H]1CN(C)C(=O)Nc1ccccc1` the figure was -12.6%; with `S=C(NCCc1ccc(Cl)cc1)Nc1ccccc1`, -13.7%.
With `O=C(CCCCCCC(=O)Nc1ccccc1O)N/N=C/c1ccc(C(F)(F)F)cc1` the figure was 7.34%; with `CCN(Cc1ccccc1)S(=O)(=O)c1cc(Cl)ccc1Cl`, 29.9%.
`Brc1ccc(CSc2c[nH]c3ccccc23)cc1`: the ROS induction (% of piperlongumine) is -17.1%.
With `O=C(CSc1n[nH]c(-c2ccncc2)n1)Nc1ccccc1F` the figure was -7%; with `C[C@H]1CN([C@@H](C)CO)C(=O)Cc2cc(NS(=O)(=O)c3cccs3)ccc2O[C@@H]1CN(C)Cc1ccc(Oc2ccccc2)cc1`, 92.6% (active); with `C[C@H](CO)N1C[C@H](C)[C@H](CN(C)C(=O)Nc2ccc3c(c2)OCO3)Oc2ncc(Br)cc2C1=O`, 2.65%.
`C[C@@H]1CN([C@H](C)CO)C(=O)Cc2cc(NC(=O)Nc3ccccc3)ccc2O[C@H]1CN(C)Cc1ccc(Cl)c(Cl)c1`: the ROS induction (% of piperlongumine) is 13.3%.
The same measure for `O=C(Nc1nccs1)C1CCCN(C(=O)c2cnn(-c3ccccc3)c2-n2cccc2)C1` (stereo not drawn): 4.87%; for `CCOC(=O)N1CCC(NC(=O)NCc2noc3ccccc23)CC1`: -11.6%; for `COC(=O)c1ccc(NC(=S)N2CCOCC2)cc1`: -2.33%.
With `C=CCn1c(=S)sc2c(SCC(=O)N3CCc4ccccc43)ncnc21`, the ROS induction (% of piperlongumine) was -9.07%.
Take `COc1ccc(C)cc1S(=O)(=O)N1CCN(C)CC1`: the ROS induction (% of piperlongumine) was -20.4%.
The same measure for `COc1ccc(NS(=O)(=O)c2ccc(OCC(F)(F)F)c(C#N)c2OCC(F)(F)F)cc1`: -8.52%; for `C[C@@H]1CN([C@H](C)CO)C(=O)c2cc(NS(=O)(=O)c3ccc(F)cc3)ccc2O[C@H]1CN(C)C(=O)Nc1cccc2ccccc12`: 6.38%; for `Brc1ccc(/C=N/n2cnnc2SCc2ccccc2)cc1`: 2.37%.
For `Cc1ccc(CNC(=O)c2nc3c(nnn3Cc3ccco3)c(=O)[nH]2)cc1`, the ROS induction (% of piperlongumine) is 27.5%.
The same measure for `Cc1cccc(Cn2c(SCc3ccc(C(=O)N4CCCCC4)cc3)nc3ccncc32)c1`: -1.54%; for `CC(=O)Nc1ccc(NC(=O)COc2ccccc2C(=O)Nc2cccc(Cl)c2Cl)cc1`: -10%.
The same measure for `COc1ccc(C2C(C(=O)N(C)c3ccc(C(C)C)cc3)CC(=O)N2c2ccc(OC)cc2)cc1` (stereo not drawn): 16.7%; for `CO[C@H]1O[C@H](CO)[C@@H](OC(=O)Nc2ccccc2-c2ccccc2)[C@H](OC(=O)Nc2ccccc2)[C@H]1OC(=O)Nc1ccccc1`: 132% (active).
As for `Cc1ccc(S(=O)(=O)N(C)C[C@@H]2Oc3ccc(NC(=O)Cn4cnnn4)cc3CC(=O)N([C@H](C)CO)C[C@H]2C)cc1`, the ROS induction (% of piperlongumine) is 101% (active).
The same measure for `COC(=O)[C@@]1(CCS(=O)(=O)c2ccccc2)N=C(c2ccc(OCCCO)cc2)O[C@H]1c1ccccc1N=[N+]=[N-]`: 33.1%; for `C=CCn1c(SCc2nnc(SCC(=O)c3ccc(Cl)cc3)o2)nnc1-c1ccccc1`: -1.34%; for `COc1ccc(-c2cc(C(F)(F)F)nc(SCCC(=O)N(C)c3ccccc3)n2)cc1`: 33.5%.
